From PubChem
A selection: hits, their analogues and other compounds. The true share with any hit is near 19%.
HT1080-NT tox: kills 2HG-producing HT-1080-NT fibrosarcoma cells | HT-1080-NT fibrosarcoma viability, CellTiter-Glo ATP luminescence, 48 h | Potency, µM (highest dose often 46.1 µM), usual class: cytotoxic | hit rate 1.6% among 360,000;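 further: NT is the 2HG producing partner of a matched IDH1 knockdown line; nearly all actives have a fitted effect of over 55% in size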
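Viability by CellTiter-Glo luminescence after 48 h compound exposure at 37C of HT-1080-NT cells (750/well, RPMI, 5% FBS). % activity scaled between DMSO wells and medium-only wells, then curve-fitted and categorized by curve class.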
TDP1 cell CPT: DT40-hTDP1 cell growth loss with CPT | AID 686979 | hit rate 12% among 420,000 | Potency, µM (series often up to 46.2 µM), most hits filed as inhibitors | chicken DT40 Tdp1-/-;hTDP1 cells + 20 nM CPT, ATP luminescence, 48 h; further: nearly all actives have a fitted effect of over 55% in size
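Chicken DT40 Tdp1-/- cells complemented with human TDP1, 400 cells/well, exposed to compounds plus 20 nM camptothecin for at least 48 h at 37 C; viability read as ATP content by CellTiter-Glo luminescence.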
ELG1 DNA repair: inhibitors of ELG1-dependent DNA repair in HEK293T cells. hit rate 2.3% among 330,000. HEK293T ELG1-luciferase reporter, luminescence, 16 h; DNA damage induced by 5-fluorouridine. AID 504467. Potency, µM (titrated, usually from 46.1 µM), most hits filed as inhibitors; further: nearly all actives have a fitted effect of over 55% in size
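Reporter activity after DNA damage by 5-fluorouridine is monitored. Compound-treated cells incubate 16 hr at 37 °C, then ONE-Glo is added for 30 min before luminescence reading.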
HT1080 IDH1KD tx: kills HT-1080 cells with IDH1 knockdown; HT-1080 IDH1 knockdown viability, ATP luminescence, 48 h; Potency, µM (titrated, usually from 46.1 µM), most hits filed as cytotoxic; hit rate 2% among 360,000
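Assay cells: HT-1080 with IDH1 knockdown, 750 per well, RPMI/5% FBS. Exposure: 48 h at 37 °C following 2 h pre-incubation. Read: CellTiter-Glo luminescence; fitted concentration-response, curve class assigned.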
IL1B secr inh: inflammasome signaling inhibition, IL-1 beta readout; hit rate 4.7% among 360,000; THP-1 LPS/ATP IL-1B secretion, AlphaLISA, 16 h; stronger effect = lower value; activity change, % at 57.5 µM; in the data active means activity change below about -50%; inconclusive means mostly about -30% to -49%
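THP-1 cells pretreated 1 hr with compounds (up to 57.5 uM final), then stimulated with LPS (250 ng/mL final) plus ATP (1.25 mM final); secreted IL-1B measured by AlphaLISA after 16 hr, decreased signal indicating inhibition.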
TDP1 cell noCPT: qHTS for Inhibitors of human tyrosyl-DNA phosphodiesterase 1 (TDP1): qHTS in cells in absence of CPT; Potency, µM (highest dose often 46.2 µM), usual class: inhibitors; DT40 Tdp1-/- hTDP1 cells, no CPT, ATP luminescence, 48 h; hit rate 15% among 420,000; further: nearly all actives have a fitted effect of over 55% in size
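Compound effects on proliferation are scored in DT40 Tdp1-/-;hTDP1 cells in the absence of CPT. ATP levels (CellTiter-Glo luminescence) are recorded after a ≥48 hr, 37 °C incubation.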
Large screens that a line does not name were inactive; ! = not active in a repeat. Unless noted, the call rests on the fitted dose curve; in most records, active means well fitted curve in the direction sought with a large enough effect; inconclusive means small, poorly fitted or top-dose-only effect, or another doubt; inactive means no such curve, though single readings can be large; an effect the other way counts as inactive or inconclusive.

CC(C)(C)c1ccc(C(=O)NNc2ccc(F)cc2F)cc1	ELG1 DNA repair inconclusive
O=S(=O)(Nc1nc2n(n1)C(c1ccc(F)cc1)C=C(c1ccc(Cl)cc1)N2)c1ccccc1 (stereo not given)	none (no result: HT1080-NT tox, ELG1 DNA repair, HT1080 IDH1KD tx, IL1B secr inh)
O=C(NCCn1cc(SCc2ccccc2)c2ccccc21)c1ccccc1F	TDP1 cell CPT 21µM, ELG1 DNA repair 13µM, TDP1 cell noCPT inconclusive
Cc1cccc(-c2nnn3c2nc(NCCc2ccc(S(N)(=O)=O)cc2)c2ccccc23)c1	TDP1 cell CPT 15µM, ELG1 DNA repair 2.6µM, TDP1 cell noCPT 16µM
NCCN	none (no result: HT1080-NT tox, ELG1 DNA repair, HT1080 IDH1KD tx, IL1B secr inh)
Cc1cc(C)cc(OCc2nc3ncc(Br)cc3[nH]2)c1	HT1080-NT tox inconclusive, TDP1 cell CPT 2.3µM, HT1080 IDH1KD tx inconclusive, TDP1 cell noCPT 2.3µM (no result: ELG1 DNA repair)
CC(C)CCCC(C)NC(=O)c1cc(S(=O)(=O)N2CCCCC2)ccc1N1CCOCC1 (stereo not given)	TDP1 cell CPT 23.1µM, ELG1 DNA repair 11.2µM, TDP1 cell noCPT 13µM
CCN(CC)CCOC(=O)c1ccc(NC(=O)c2nn(-c3ccc(C)cc3)c(=O)c3c2c2ccccc2n3C)cc1	TDP1 cell CPT 1.16µM, TDP1 cell noCPT 0.581µM (no result: HT1080-NT tox, ELG1 DNA repair, HT1080 IDH1KD tx, IL1B secr inh)
CCOc1ccc(CN2CCNC(=O)C2CC(=O)NCCN2CCOC2=O)cc1 (stereo not given)	none
CCOC(=O)c1c(NC(=O)COC(=O)Cn2cnc3c2c(=O)n(C)c(=O)n3C)sc(C)c1CC	TDP1 cell CPT 6.51µM, ELG1 DNA repair inconclusive
O=C(NCc1ccccc1)C(c1ccc(-c2ccccc2)cc1)N1CCN(c2ccccc2F)CC1 (stereo not given)	TDP1 cell CPT 18.4µM, TDP1 cell noCPT inconclusive (no result: ELG1 DNA repair)
COc1cc2cc(C(=O)N/N=C/c3ccccc3Cl)[nH]c2cc1OC	TDP1 cell CPT inconclusive, ELG1 DNA repair inconclusive, IL1B secr inh -58, TDP1 cell noCPT 23µM
O=C(CSc1nnc(-c2ccc3c(c2)OCO3)n1-c1ccccc1)c1ccccc1	TDP1 cell CPT 16µM, TDP1 cell noCPT 23µM
COc1cc(/C(C)=N\NC(=O)CSc2nc3ccccc3n2C)ccc1O	TDP1 cell CPT inconclusive, TDP1 cell noCPT inconclusive
CN(Cc1ccccc1)C(=O)C1CCCN(Cc2cccc(Cl)c2)C1 (stereo not given)	HT1080-NT tox inconclusive, TDP1 cell CPT inconclusive, HT1080 IDH1KD tx inconclusive, TDP1 cell noCPT 23.1µM!
Cn1nc(CC(=O)NCc2cccc3ccccc23)c2ccccc2c1=O	TDP1 cell CPT 7.31µM, ELG1 DNA repair inconclusive, HT1080 IDH1KD tx inconclusive, TDP1 cell noCPT 9.2µM
CC1CCCC(NC(=O)CCS(=O)(=O)c2ccc3c(c2)NC(=O)CS3)C1C (stereo not given)	TDP1 cell CPT inconclusive, TDP1 cell noCPT inconclusive
COc1ccc(OCCSc2nnc(CCNC(=O)c3ccc(Cl)c(Cl)c3)n2C)cc1	TDP1 cell CPT 25.1µM, ELG1 DNA repair inconclusive, TDP1 cell noCPT inconclusive
CSc1nc2sc3c(c2c(=O)n1-c1ccc(C)c(Cl)c1)CCN(C(C)=O)C3	TDP1 cell CPT inconclusive, TDP1 cell noCPT 15µM (no result: HT1080-NT tox, ELG1 DNA repair, HT1080 IDH1KD tx, IL1B secr inh)
Cc1cccc(NC(=O)CNC(=O)CN2C(=O)NC(C)(CCC(C)C)C2=O)c1C (stereo not given)	TDP1 cell CPT inconclusive (no result: ELG1 DNA repair)
CCN1C(=O)[C@@H]2[C@H](C1=O)[C@@H]1C(=O)Nc3ccccc3C(=O)N1[C@@H]2c1ccc(Br)cc1	none
O=c1c2cnn(-c3ccccc3)c2nc(-c2ccco2)n1-c1ccccc1	TDP1 cell CPT inconclusive, ELG1 DNA repair 6.31µM, IL1B secr inh -55.5, TDP1 cell noCPT 20.6µM
CC(C)(C)OC(=O)C[C@H]1C/C=C\C[C@@H](CC(=O)N(CCO)Cc2ccccc2)C(=O)N[C@H](Cc2ccccc2)COC1=O	TDP1 cell CPT inconclusive, TDP1 cell noCPT inconclusive
CCCCSc1nc2sc3c(c2c(=O)n1-c1ccc(OC)cc1)CCN(C)C3	TDP1 cell CPT inconclusive, TDP1 cell noCPT inconclusive
COc1ccc(-n2c(SCC(=O)NC3CC3)nc3ccccc3c2=O)cc1OC	ELG1 DNA repair inconclusive
Cc1cccc(CN2C(=O)/C(=C\c3ccc(C(=O)NCCCN4CCN(C)CC4)cc3)Oc3ccccc32)c1	none (no result: HT1080-NT tox, TDP1 cell CPT, HT1080 IDH1KD tx, IL1B secr inh, TDP1 cell noCPT)
COc1ccc(CSc2ncnc3sccc23)cc1F	none
CC1CCCN(c2nc(NCc3ccco3)nc(N)c2[N+](=O)[O-])C1 (stereo not given)	HT1080-NT tox inconclusive, TDP1 cell CPT inconclusive, TDP1 cell noCPT inconclusive
COc1cc(C(=S)N2CCN(C(c3ccccc3)c3ccccc3)CC2)cc(OC)c1O	TDP1 cell CPT 15µM, IL1B secr inh -50, TDP1 cell noCPT 8.2µM
O=C1NC(=O)C2(CCCCC2)N1	none (no result: ELG1 DNA repair)
Nc1ccc(/C=C/C(=O)c2cccs2)cc1	ELG1 DNA repair inconclusive, IL1B secr inh -109, TDP1 cell noCPT inconclusive
CCOc1ccc(C(C)=O)cc1CN1C(=O)NC2(CCCCCCC2)C1=O	TDP1 cell CPT inconclusive, TDP1 cell noCPT inconclusive
Cc1oc(-c2ccccc2Cl)nc1Cn1c(SCc2cccc(F)c2)nc2cccnc21	TDP1 cell CPT 23.1µM, TDP1 cell noCPT 25.9µM (no result: HT1080-NT tox, ELG1 DNA repair, HT1080 IDH1KD tx, IL1B secr inh)
Nc1nc(N)nc(-c2cc(F)ccc2O)n1	TDP1 cell CPT inconclusive, IL1B secr inh -99.2, TDP1 cell noCPT inconclusive
CCOC(=O)c1c(NC(=O)c2cc(C)oc2C)sc(C(=O)Nc2ccc(Cl)cc2)c1C	TDP1 cell CPT 8.91µM, ELG1 DNA repair inconclusive, TDP1 cell noCPT 5.62µM
Cc1ccc(CNc2nc(CN3CCN(C=O)CC3)nc3ccccc23)o1	none (no result: HT1080-NT tox, ELG1 DNA repair, HT1080 IDH1KD tx, IL1B secr inh)
CNC(=O)c1c(C)nn(-c2ccc(F)c(Cl)c2)c1-c1cc(C)on1	TDP1 cell noCPT inconclusive
Cc1cccc(NC(=O)CNC(=O)c2cccc(-n3cccc3)c2)c1C	none
CN1CCN(c2ncc3ncc(=O)n(Cc4cccs4)c3n2)CC1	TDP1 cell noCPT inconclusive (no result: HT1080-NT tox, ELG1 DNA repair, HT1080 IDH1KD tx, IL1B secr inh)
CCOC(=O)[C@@H]1[C@H]2COc3cc(OC)ccc3[C@H]2N2C(=O)N(c3ccc(OC)cc3)C(=O)[C@]12C	TDP1 cell CPT inconclusive, ELG1 DNA repair inconclusive, TDP1 cell noCPT inconclusive
O=C(CC1CC1)Nc1ccc2c(c1)[C@@H]1C[C@H](CC(=O)NC3CCCC3)O[C@@H](CO)[C@@H]1O2	none (no result: ELG1 DNA repair)
CCN(CC)c1ccc(NC(=O)CN2CCN(c3ccccc3OC)CC2)cc1	TDP1 cell CPT 20.6µM, TDP1 cell noCPT 16.4µM (no result: HT1080-NT tox, ELG1 DNA repair, HT1080 IDH1KD tx, IL1B secr inh)
